Measured values published in the supplement of paper PMC4466140.

The binders below were run against AgAbp1 (assay: SPOT peptide array binding signal intensity (averaged, normalized) (arbitrary units (background-subtracted, floor 0; scale differs between SH3 domains)); higher = stronger binding of the SH3 domain to the peptide).
Description: (§1)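 GST-tagged SH3 domains from S. cerevisiae (Sc), A. gossypii (Ag), C. albicans (Ca) and S. pombe (Sp) were incubated at 10 ug/ml overnight at 4 C on cellulose SPOT membranes carrying 292 synthetic 15-mer peptides mined from the S. cerevisiae proteome (cysteines replaced by serines). Binding was detected with anti-GST antibody, HRP secondary and chemiluminescence, quantified with Genespotter, and reported as normalized spot intensities averaged over biological replicates.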

Row | Binder | SPOT peptide array binding signal intensity
1 | ISNFVPPNLPMRRFK | 31.5

Each binder was assayed against AgBbc1 in the same assay as above.
Description: as §1

Row | Binder | SPOT peptide array binding signal intensity
2 | ISNFVPPNLPMRRFK | 182

What follows are binders tested against AgBem1-D1 in the same assay as above.
Description: as §1

Row | Binder | SPOT peptide array binding signal intensity
3 | ISNFVPPNLPMRRFK | 124

Each binder was assayed against AgBzz1-D1 in the same assay as above.
Description: as §1

Row | Binder | SPOT peptide array binding signal intensity
4 | ISNFVPPNLPMRRFK | 90

These binders were tested against AgBzz1-D2 in the same assay as above.
Description: as §1

Row | Binder | SPOT peptide array binding signal intensity
5 | ISNFVPPNLPMRRFK | 70.5

Each binder was assayed against AgCyk3 in the same assay as above.
Description: as §1

Row | Binder | SPOT peptide array binding signal intensity
6 | ISNFVPPNLPMRRFK | 1

Each binder was assayed against AgFus1 in the same assay as above.
Description: as §1

Row | Binder | SPOT peptide array binding signal intensity
7 | ISNFVPPNLPMRRFK | 23

The binders below were run against AgHof1 in the same assay as above.
Description: as §1

Row | Binder | SPOT peptide array binding signal intensity
8 | ISNFVPPNLPMRRFK | 186

Each binder was assayed against AgHse1 in the same assay as above.
Description: as §1

Row | Binder | SPOT peptide array binding signal intensity
9 | ISNFVPPNLPMRRFK | 49

The binders below were run against AgLsb1 in the same assay as above.
Description: as §1

Row | Binder | SPOT peptide array binding signal intensity
10 | ISNFVPPNLPMRRFK | 136

Each binder was assayed against AgLsb4 in the same assay as above.
Description: as §1

Row | Binder | SPOT peptide array binding signal intensity
11 | ISNFVPPNLPMRRFK | 3890

These binders were tested against AgMyo5 in the same assay as above.
Description: as §1

Row | Binder | SPOT peptide array binding signal intensity
12 | ISNFVPPNLPMRRFK | ≤ 0

These binders were tested against AgNbp2 in the same assay as above.
Description: as §1

Row | Binder | SPOT peptide array binding signal intensity
13 | ISNFVPPNLPMRRFK | 64

What follows are binders tested against AgRvs167 in the same assay as above.
Description: as §1

Row | Binder | SPOT peptide array binding signal intensity
14 | ISNFVPPNLPMRRFK | 256

These binders were tested against AgSho1 in the same assay as above.
Description: as §1

Row | Binder | SPOT peptide array binding signal intensity
15 | ISNFVPPNLPMRRFK | 20.5

What follows are binders tested against AgSla1-D1-D2 in the same assay as above.
Description: as §1

Row | Binder | SPOT peptide array binding signal intensity
16 | ISNFVPPNLPMRRFK | 2.5

Each binder was assayed against AgSla1-D3 in the same assay as above.
Description: as §1

Row | Binder | SPOT peptide array binding signal intensity
17 | ISNFVPPNLPMRRFK | 3

These binders were tested against CaAbp1-D1 in the same assay as above.
Description: as §1

Row | Binder | SPOT peptide array binding signal intensity
18 | ISNFVPPNLPMRRFK | 40

What follows are binders tested against CaAbp1-D2 in the same assay as above.
Description: as §1

Row | Binder | SPOT peptide array binding signal intensity
19 | ISNFVPPNLPMRRFK | 9

The binders below were run against CaBbc1 in the same assay as above.
Description: as §1

Row | Binder | SPOT peptide array binding signal intensity
20 | ISNFVPPNLPMRRFK | 902

What follows are binders tested against CaBem1-D1 in the same assay as above.
Description: as §1

Row | Binder | SPOT peptide array binding signal intensity
21 | ISNFVPPNLPMRRFK | 21

The binders below were run against CaBzz1-D1 in the same assay as above.
Description: as §1

Row | Binder | SPOT peptide array binding signal intensity
22 | ISNFVPPNLPMRRFK | 370

The binders below were run against CaBzz1-D2 in the same assay as above.
Description: as §1

Row | Binder | SPOT peptide array binding signal intensity
23 | ISNFVPPNLPMRRFK | 297

The binders below were run against CaCyk3 in the same assay as above.
Description: as §1

Row | Binder | SPOT peptide array binding signal intensity
24 | ISNFVPPNLPMRRFK | 47

The binders below were run against CaFus1 in the same assay as above.
Description: as §1

Row | Binder | SPOT peptide array binding signal intensity
25 | ISNFVPPNLPMRRFK | 152

What follows are binders tested against CaHof1 in the same assay as above.
Description: as §1

Row | Binder | SPOT peptide array binding signal intensity
26 | ISNFVPPNLPMRRFK | 5

What follows are binders tested against CaHse1 in the same assay as above.
Description: as §1

Row | Binder | SPOT peptide array binding signal intensity
27 | ISNFVPPNLPMRRFK | 72

The binders below were run against CaLsb1 in the same assay as above.
Description: as §1

Row | Binder | SPOT peptide array binding signal intensity
28 | ISNFVPPNLPMRRFK | 10.2

Each binder was assayed against CaLsb4 in the same assay as above.
Description: as §1

Row | Binder | SPOT peptide array binding signal intensity
29 | ISNFVPPNLPMRRFK | 5880

These binders were tested against CaMyo5 in the same assay as above.
Description: as §1

Row | Binder | SPOT peptide array binding signal intensity
30 | ISNFVPPNLPMRRFK | 28.5

These binders were tested against CaNbp2 in the same assay as above.
Description: as §1

Row | Binder | SPOT peptide array binding signal intensity
31 | ISNFVPPNLPMRRFK | 103

The binders below were run against CaRvs167 in the same assay as above.
Description: as §1

Row | Binder | SPOT peptide array binding signal intensity
32 | ISNFVPPNLPMRRFK | 571

Each binder was assayed against CaRvs167-3 in the same assay as above.
Description: as §1

Row | Binder | SPOT peptide array binding signal intensity
33 | ISNFVPPNLPMRRFK | 6.25

These binders were tested against CaSho1 in the same assay as above.
Description: as §1

Row | Binder | SPOT peptide array binding signal intensity
34 | ISNFVPPNLPMRRFK | 49.5

These binders were tested against CaSla1-D1-D2 in the same assay as above.
Description: as §1

Row | Binder | SPOT peptide array binding signal intensity
35 | ISNFVPPNLPMRRFK | 1000

These binders were tested against CaSla1-D3 in the same assay as above.
Description: as §1

Row | Binder | SPOT peptide array binding signal intensity
36 | ISNFVPPNLPMRRFK | 250

The binders below were run against ScAbp1 in the same assay as above.
Description: as §1

Row | Binder | SPOT peptide array binding signal intensity
37 | ISNFVPPNLPMRRFK | 44

What follows are binders tested against ScBbc1 in the same assay as above.
Description: as §1

Row | Binder | SPOT peptide array binding signal intensity
38 | ISNFVPPNLPMRRFK | 130

Each binder was assayed against ScBem1-D1 in the same assay as above.
Description: as §1

Row | Binder | SPOT peptide array binding signal intensity
39 | ISNFVPPNLPMRRFK | 13

What follows are binders tested against ScBzz1-D1 in the same assay as above.
Description: as §1

Row | Binder | SPOT peptide array binding signal intensity
40 | ISNFVPPNLPMRRFK | 29.5

The binders below were run against ScBzz1-D2 in the same assay as above.
Description: as §1

Row | Binder | SPOT peptide array binding signal intensity
41 | ISNFVPPNLPMRRFK | 63

What follows are binders tested against ScCyk3 in the same assay as above.
Description: as §1

Row | Binder | SPOT peptide array binding signal intensity
42 | ISNFVPPNLPMRRFK | 5.5

What follows are binders tested against ScFus1 in the same assay as above.
Description: as §1

Row | Binder | SPOT peptide array binding signal intensity
43 | ISNFVPPNLPMRRFK | 17

Each binder was assayed against ScHof1 in the same assay as above.
Description: as §1

Row | Binder | SPOT peptide array binding signal intensity
44 | ISNFVPPNLPMRRFK | 8.75

What follows are binders tested against ScHse1 in the same assay as above.
Description: as §1

Row | Binder | SPOT peptide array binding signal intensity
45 | ISNFVPPNLPMRRFK | 122

These binders were tested against ScLsb1 in the same assay as above.
Description: as §1

Row | Binder | SPOT peptide array binding signal intensity
46 | ISNFVPPNLPMRRFK | 393

The binders below were run against ScLsb2 in the same assay as above.
Description: as §1

Row | Binder | SPOT peptide array binding signal intensity
47 | ISNFVPPNLPMRRFK | 372

Each binder was assayed against ScLsb3 in the same assay as above.
Description: as §1

Row | Binder | SPOT peptide array binding signal intensity
48 | ISNFVPPNLPMRRFK | 7910

The binders below were run against ScLsb4 in the same assay as above.
Description: as §1

Row | Binder | SPOT peptide array binding signal intensity
49 | ISNFVPPNLPMRRFK | 2470

Each binder was assayed against ScMyo3 in the same assay as above.
Description: as §1

Row | Binder | SPOT peptide array binding signal intensity
50 | ISNFVPPNLPMRRFK | 17.2

These binders were tested against ScMyo5 in the same assay as above.
Description: as §1

Row | Binder | SPOT peptide array binding signal intensity
51 | ISNFVPPNLPMRRFK | 1.5

Each binder was assayed against ScNbp2 in the same assay as above.
Description: as §1

Row | Binder | SPOT peptide array binding signal intensity
52 | ISNFVPPNLPMRRFK | 198

The binders below were run against ScPex13 in the same assay as above.
Description: as §1

Row | Binder | SPOT peptide array binding signal intensity
53 | ISNFVPPNLPMRRFK | 1760

What follows are binders tested against ScRvs167 in the same assay as above.
Description: as §1

Row | Binder | SPOT peptide array binding signal intensity
54 | ISNFVPPNLPMRRFK | 1610

The binders below were run against ScSho1 in the same assay as above.
Description: as §1

Row | Binder | SPOT peptide array binding signal intensity
55 | ISNFVPPNLPMRRFK | 85.5

Each binder was assayed against ScSla1-D1-D2 in the same assay as above.
Description: as §1

Row | Binder | SPOT peptide array binding signal intensity
56 | ISNFVPPNLPMRRFK | 367

Each binder was assayed against ScSla1-D3 in the same assay as above.
Description: as §1

Row | Binder | SPOT peptide array binding signal intensity
57 | ISNFVPPNLPMRRFK | 184

What follows are binders tested against SpAbp1-D1 in the same assay as above.
Description: as §1

Row | Binder | SPOT peptide array binding signal intensity
58 | ISNFVPPNLPMRRFK | 26

The binders below were run against SpBbc1 in the same assay as above.
Description: as §1

Row | Binder | SPOT peptide array binding signal intensity
59 | ISNFVPPNLPMRRFK | 36.5

These binders were tested against SpBzz1-D1 in the same assay as above.
Description: as §1

Row | Binder | SPOT peptide array binding signal intensity
60 | ISNFVPPNLPMRRFK | 748

These binders were tested against SpBzz1-D2 in the same assay as above.
Description: as §1

Row | Binder | SPOT peptide array binding signal intensity
61 | ISNFVPPNLPMRRFK | 3

Each binder was assayed against SpCyk3 in the same assay as above.
Description: as §1

Row | Binder | SPOT peptide array binding signal intensity
62 | ISNFVPPNLPMRRFK | 8

Each binder was assayed against SpHof1 in the same assay as above.
Description: as §1

Row | Binder | SPOT peptide array binding signal intensity
63 | ISNFVPPNLPMRRFK | 51.8

Each binder was assayed against SpHof1-2 in the same assay as above.
Description: as §1

Row | Binder | SPOT peptide array binding signal intensity
64 | ISNFVPPNLPMRRFK | 41

The binders below were run against SpHof1-3 in the same assay as above.
Description: as §1

Row | Binder | SPOT peptide array binding signal intensity
65 | ISNFVPPNLPMRRFK | 22

These binders were tested against SpHse1 in the same assay as above.
Description: as §1

Row | Binder | SPOT peptide array binding signal intensity
66 | ISNFVPPNLPMRRFK | 86

These binders were tested against SpLsb1 in the same assay as above.
Description: as §1

Row | Binder | SPOT peptide array binding signal intensity
67 | ISNFVPPNLPMRRFK | 236

These binders were tested against SpLsb4 in the same assay as above.
Description: as §1

Row | Binder | SPOT peptide array binding signal intensity
68 | ISNFVPPNLPMRRFK | 6240

The binders below were run against SpMyo1 in the same assay as above.
Description: as §1

Row | Binder | SPOT peptide array binding signal intensity
69 | ISNFVPPNLPMRRFK | 31.2

Each binder was assayed against SpNbp2 in the same assay as above.
Description: as §1

Row | Binder | SPOT peptide array binding signal intensity
70 | ISNFVPPNLPMRRFK | 13

The binders below were run against SpPex13 in the same assay as above.
Description: as §1

Row | Binder | SPOT peptide array binding signal intensity
71 | ISNFVPPNLPMRRFK | 57.5

These binders were tested against SpRvs167 in the same assay as above.
Description: as §1

Row | Binder | SPOT peptide array binding signal intensity
72 | ISNFVPPNLPMRRFK | 1440

These binders were tested against SpSla1-D1-D2 in the same assay as above.
Description: as §1

Row | Binder | SPOT peptide array binding signal intensity
73 | ISNFVPPNLPMRRFK | 69

The binders below were run against SpSla1-D3 in the same assay as above.
Description: as §1

Row | Binder | SPOT peptide array binding signal intensity
74 | ISNFVPPNLPMRRFK | 32
